The sample as a whole holds a higher share of hits than the screen did.
ST2 inh: inhibitors of human ST2 (IL1RL1) binding to IL-33. AlphaLISA ST2-Fc/biotin-IL-33 interaction, 1 h. inhibition, % for hits at 17 µM. hit rate 2.3% among 78,000. AID 1259354; in the data active = inhibition above about 30%
Target sequence (Q01638 whole entry, looked up): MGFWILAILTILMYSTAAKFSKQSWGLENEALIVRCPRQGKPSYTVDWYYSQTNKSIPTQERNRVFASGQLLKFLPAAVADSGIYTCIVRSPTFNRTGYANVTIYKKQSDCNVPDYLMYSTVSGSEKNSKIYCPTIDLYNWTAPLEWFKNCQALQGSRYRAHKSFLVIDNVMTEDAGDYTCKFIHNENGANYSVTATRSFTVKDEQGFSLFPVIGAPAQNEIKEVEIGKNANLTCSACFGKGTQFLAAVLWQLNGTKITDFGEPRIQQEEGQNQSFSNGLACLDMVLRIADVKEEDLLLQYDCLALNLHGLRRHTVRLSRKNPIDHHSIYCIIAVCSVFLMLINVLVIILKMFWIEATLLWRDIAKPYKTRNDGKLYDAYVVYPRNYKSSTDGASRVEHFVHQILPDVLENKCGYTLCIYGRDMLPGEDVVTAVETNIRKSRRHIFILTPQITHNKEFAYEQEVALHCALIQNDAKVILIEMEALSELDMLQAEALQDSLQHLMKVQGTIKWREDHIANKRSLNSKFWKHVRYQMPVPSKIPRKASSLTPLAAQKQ
* = called active by the depositor; i = inactive.

SMILES	ST2 inh
CC(NC(=O)c1cc2c(=O)n3ccccc3nc2n1C)c1ccccc1 (stereo not given)	i
COC(=O)CSc1nc2sc3c(c2c(=O)n1-c1ccc(OC)cc1)CCC3	i
Cc1ccc(C(=O)CC2OC(=O)c3ccccc32)cc1 (stereo not given)	i
COCc1ccc(C(=O)NCc2ccc3c(c2)n(C)c(=O)n3C)o1	i
C=CCNC(=O)N[C@H]1CCN(C(=O)c2cccn2C)[C@@H]1C(=O)N[C@@H](C(=O)OC)C(C)C	i
Cc1cc(S(=O)(=O)N2CCN(S(=O)(=O)c3ccc(Cl)c(C)c3)CC2)ccc1Cl	i
COc1ccc(Cl)cc1/C=C1\C(=O)Nc2ccc(Br)cc21	35.0%*
COc1cc(C=C2C(=O)OC(C)(C)OC2=O)cc(Br)c1O	i
CC(=O)C1=NN(c2ccccc2)C2C(=O)N(c3ccccc3Cl)C(=O)C12 (stereo not given)	i
COc1ccccc1CNC(=O)CN1CC2(CCNCC2)CC1C(=O)O (stereo not given)	i
COC(=O)C1=C(N)OC2=C(C(=O)CC(c3ccccc3)C2)C1c1ccsc1 (stereo not given)	i
O=C1CCCN1c1ccccc1O	i
COc1ccccc1NS(=O)(=O)c1ccc(C(C)(C)C)cc1	i
CCOc1cc(/C=C2\C(=O)Nc3ccc(Br)cc32)c(Br)cc1OC	41.0%*
CCOC(=O)C1=C(C)NC2=C(C(=O)C(C(=O)OC)C(C)C2)C1c1cccc(Cl)c1Cl (stereo not given)	i
CC(=O)Nc1ccc(NC(=O)c2cc(I)ccc2Cl)cc1	i
Cc1[nH]n(-c2ccc(Cl)cc2)c(=O)c1C=Nc1cccc(Nc2ccccc2)c1	30.0%*
O=C(C1CC1)N1CCc2cc(S(=O)(=O)NCc3ccc4c(c3)OCO4)ccc21	36.0%*
Cc1cc(C)c2[nH]c(C(=O)NCCn3c(C)cc(C)nc3=O)c(C)c2c1	i
O=C1/C(=C/c2ccccc2O)N=C2CCCCCN12	39.0%*
O=[N+]([O-])c1cccc(CN2CCCCC2CCO)c1 (stereo not given)	i
Cc1cc2n(c1)CCn1c(C)ccc1-2	63.0%*
COc1ccc(-c2ccncc2)cc1CNC1CCCC1	i
COc1ccc(Nc2cc(C)nc(Nc3ccc(NC(=O)c4ccccc4OC)cc3)n2)cc1	39.0%*
NS(=O)(=O)c1ccc(NC(=O)COc2ccc(Cl)cc2Cl)cc1	i
SMILES	ST2 inh
COc1ccc(-c2nc3s/c(=C\c4cc(C)c(O)c(C)c4)c(=O)n3n2)cc1	36.0%*
CCCC12CN3CC(C)(CN(C1)C3c1cccc(Br)c1)C2=O (stereo not given)	i
COc1ccc2cc(NC(=O)c3ccc(Cl)c([N+](=O)[O-])c3)c(=O)oc2c1	i
O=c1c(O)c(-c2ccc(O)cc2)oc2cc(O[C@@H]3O[C@H](CO)[C@@H](O)[C@H](O)[C@H]3O)cc(O)c12	i
CCOC(=O)Cc1csc(NC(=O)c2cc3c(=O)n4ccccc4nc3n2C)n1	i
CCCOC(=O)CSC1=C(C#N)C(c2cccc(Cl)c2)CC(=O)N1 (stereo not given)	i
Cc1ccc(NS(=O)(=O)c2cccc3nsnc23)c(Cl)c1	i
C=CCN1C(=Nc2cccnc2)SCC1(O)c1ccccc1 (stereo not given)	53.0%*
CC1=NN(c2cccc(Cl)c2)C(=O)/C1=C\c1ccc(C)cc1	30.0%*
Cc1c(NS(=O)(=O)c2ccc3c(c2)C(=O)c2ccccc2-3)c(=O)n(-c2ccccc2)n1C	i
CCN1/C(=c2/sc3nc4ccccc4n3c2=O)Sc2ccc(OC)cc21	i
O=C(c1c(Cl)cccc1Cl)N1CCCCC1	i
Cc1ccc2nc(-c3ccco3)c(Nc3ccccc3)n2c1	i
O=C(O)c1ccc2c(c1)N(Cc1c(F)cccc1Cl)C(=O)CS2	i
O=C(O)c1cccc(NC(=O)c2cccc(Br)c2)c1	i
CCN1CCc2c(sc(NC(=O)COc3ccccc3)c2C(=O)OC)C1	i
Cc1cccc(Nc2nc3nonc3nc2N2CCCCC2)c1C	i
Cc1nnc(Nc2ccc3c(c2)OCCO3)[nH]c1=O	i
O=S(=O)(c1ccccc1)c1nc(-c2ccc(F)cc2)oc1NCc1ccccc1	i
COC(=O)c1c(NC(=O)c2ccc(F)cc2)sc2c1CCN(C(C)C)C2	i
CC(C)(C)c1ccc(-c2cc(C[C@H]3CNCC[C@H]3CC(=O)NCc3ccc(F)cc3)no2)cc1	i
O=C1CC(Nc2ccccc2)C(=O)N1c1ccc(Br)cc1 (stereo not given)	i
O=C(Nc1ncc(S(=O)(=O)c2ccc([N+](=O)[O-])cc2)s1)c1ccccc1Br	i
COc1ccc(C2C(C(=O)OC3CCCCC3)=C(C)Nc3ncnn32)cc1OC (stereo not given)	i
Cc1ccn2c(=O)cc(COc3cccc(NC(=O)C4CCCCC4)c3)nc2c1	i
SMILES	ST2 inh
CC(=O)OC1c2cc(C)ccc2NC(c2ccc(F)cc2)C1(C)C (stereo not given)	i
O=C(COc1ccc([N+](=O)[O-])cc1)NCc1ccccc1	i
CC(C)(C)n1cnc2cc(NCc3ccncc3)ccc21	i
Cc1c(-c2nccn2Cc2ccccc2Cl)c(=O)n(-c2ccccc2)n1C	i
CC(=O)n1cc(/C=C2\N=C(c3ccc(Cl)cc3)OC2=O)c2cc(Br)ccc21	i
O=C1S/C(=C/c2ccccc2)C(=O)N1CNc1cccc(F)c1	i
O=S(=O)(Cc1ccc(Cl)cc1)c1c[nH]c2ccccc12	i
C[C@]12CC[C@@H]3c4ccc(O)cc4CC[C@H]3[C@@H]1CCC2=O	i
CCOc1ccc(C(=O)N2CCN=C2SCc2ccc(Br)cc2)cc1	i

Screening results (PubChem BioAssay)
